In all, about 16,000 compounds went through this assay and about 4,000 (25%) were called active. Roughly 26% stayed inconclusive and do not appear here. These entries were drawn from the full list. Unmarked numbers belong to inactive results. Calls follow the shape of the dose curve; as a rule, active = well fitted curve in the direction sought with a large enough effect; inconclusive = small, poorly fitted or top-dose-only effect, or effect the other way; inactive = no such curve, though single readings can be large or run the other way.
% is scaled to controls: 0 for no effect and ±100 for the full control effect.

Chain of Cytochrome P450 2C9 (Homo sapiens) (P11712 whole entry, looked up): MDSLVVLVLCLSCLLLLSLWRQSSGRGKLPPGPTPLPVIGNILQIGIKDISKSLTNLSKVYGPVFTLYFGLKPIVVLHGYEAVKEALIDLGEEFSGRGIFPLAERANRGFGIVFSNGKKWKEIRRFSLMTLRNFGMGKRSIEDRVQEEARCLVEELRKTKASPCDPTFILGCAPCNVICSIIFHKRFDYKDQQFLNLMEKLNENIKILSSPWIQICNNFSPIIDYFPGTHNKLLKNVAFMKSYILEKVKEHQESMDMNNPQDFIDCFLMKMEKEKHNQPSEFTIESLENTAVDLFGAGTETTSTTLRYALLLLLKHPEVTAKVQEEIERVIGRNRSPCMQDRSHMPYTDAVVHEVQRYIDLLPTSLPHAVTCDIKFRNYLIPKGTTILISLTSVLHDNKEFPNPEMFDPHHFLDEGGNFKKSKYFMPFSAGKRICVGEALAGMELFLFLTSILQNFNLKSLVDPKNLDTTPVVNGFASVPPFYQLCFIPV

This assay concerns the target Cytochrome P450 2C9 (Homo sapiens) (UniProt P11712). Kind of assay: Cytochrome panel assay with activity outcomes. Particulars: recombinant CYP, pro-luciferin dealkylation, luminescence, p450-cyp2c9; series mostly up to 57.1 µM.
`CC(=O)OC[C@@H]1O[C@@H](O/N=C2/C[C@@H](O)[C@@H](O)[C@@H]3[C@@H]4C(=O)N(C[C@@H]5CCCO5)C(=O)[C@H]4CC[C@@H]23)[C@H](OC(C)=O)[C@H](OC(C)=O)[C@@H]1OC(C)=O`: the activity, negative = inhibition is -5.55% [at 11.4 µM].

As to `COc1ccccc1CN1CCC2(CC1)CCN(C(=O)c1ccco1)CC2`, the AC50 entry was “inactive”.

In the case of `C=C(C)CN(CC#N)CC(=C)C`, the activity, negative = inhibition is 11% [at 11.4 µM].

As for `CCC(=O)N[C@@H]1Cc2ccccc2[C@@H](c2ccccc2)C1`, the AC50 entry was “inactive”.

For `COc1ccccc1CN1CC[C@@]2(CCCN(C(=O)c3ccco3)C2)C1`, the AC50 result is “inactive”.

As for `CC(C)(C)S(=O)(=O)c1cnc2c(-c3ccc(F)cc3)cnn2c1N`, the AC50 entry was “inactive”.

For `O=C(Oc1ccccc1)N1CCC2(CC1)CCN(c1ncccn1)CC2`, the AC50 was 15.8 µM (active).

Turning to `COc1cc(/C=N\NC(=O)C2C(=O)NCC2c2ccccc2)cc(OC)c1O` (stereo unspecified), the AC50 result is “inactive”.

Take `CCS(=O)(=O)N1CCCC(C(=O)NCCCOC(C)C)C1` (stereo unspecified): the AC50 result was “inactive”.

For the molecule `CC(=O)N1CCC2(CCCN(Cc3ccccc3)C2)CC1`, the AC50 entry is “inactive”.

In the case of `Cn1ncc([N+](=O)[O-])c1C(=O)N1CCOCC1`, the AC50 result was “inactive”.

On to `O=S(=O)(O)C1CCNCC1`, for which the AC50 result is “inactive”.

As for `CC(=O)NCCC(=O)Nc1sc2c(c1-c1nc3ccccc3[nH]1)CCCC2`, the concentration at half-maximal activity (AC50) was 11.2 µM (active).

For the molecule `O=C(/C=C/c1ccc(Br)cc1)NC1CCCCCC1`, the AC50 entry is “inactive”.

As to `CCn1c(-c2ccc3ncccc3c2)n[nH]c1=S`, the AC50 entry is “inactive”.

Take `O=c1[nH]c2[nH]c(=S)[nH]c(=S)c2[nH]1`: the AC50 is 1.26 µM (active).

For `COc1ccc2cc(C)c3nnc(SCC(=O)Nc4nc(-c5ccccc5)cs4)n3c2c1`, the AC50 was 2.82 µM (active).

For `CN(C)S(=O)(=O)c1nc(Cl)c2[nH]cnc2n1`, the activity, negative = inhibition is 1.52% [at 11.4 µM].

Take `Cc1ccc(C)n1C(Cc1ccccc1)C(=O)O` (stereo unspecified): the AC50 was 31.6 µM (active).

Regarding `COC(=O)N1CCC2(CC1)CCN(c1ccccc1)CC2`, the AC50 entry was “inactive”.

With `Cc1nc2ccccc2n1CC(=O)N/N=C\c1ccccn1`, the AC50 result is “inactive”.

On to `COc1ccc(C)cc1NC(=O)CCC(=O)Nc1nnc(C(F)(F)F)s1`, for which the AC50 is 1.26 µM (active).

As for `CC(=O)c1cccc(NC(=O)Oc2ccccc2)c1`, the AC50 result was “inactive”.

On to `Cc1ccc(OCC(=O)Nc2ccc(S(=O)(=O)Nc3onc(C)c3C)cc2)cc1`, for which the AC50 was 17.8 µM (active).

In the case of `O=S(=O)(O)c1nc2ccccc2n1Cc1ccccc1`, the AC50 is 25.1 µM (active).

For the molecule `CCOc1ccccc1NC(=O)C(=O)NCC1CCCN1CC` (stereo unspecified), the AC50 entry was “inactive”.

On to `O=C(C1CCCN(S(=O)(=O)c2cccc3nsnc23)C1)N1CC=C(c2ccccc2)CC1` (stereo unspecified), for which the AC50 is 1.41 µM (active).

In the case of `O=C1c2ccccc2NC(c2ccc(F)cc2)N1Cc1ccco1` (stereo unspecified), the AC50 was 3.16 µM (active).

Take `O=C(Nc1ccc2c(c1)OCCO2)c1cccc2nc3ccccc3nc12`: the AC50 is 12.6 µM (active).

`CCN(CC)CCCN(Cc1cc2ccc(C)c(C)c2[nH]c1=O)C(=O)NC1CCCCC1`: the AC50 result is “inactive”.

For `Cc1nc(N/N=C/c2ccccc2)nc(N(C)c2ccccc2)c1[N+](=O)[O-]`, the AC50 result is “inactive”.

Regarding `N=C(N)SCc1nc(-c2ccc(Cl)cc2)no1`, the AC50 is 3.98 µM (active).

As for `FC(F)(F)c1ccccc1-c1nc(NC2CCNCC2)c2ccccc2n1`, the activity, negative = inhibition is 14.5% [at 2.29 µM].

As to `Cc1cc2ccc(OC(=O)c3ccc(N=C(N)N)cc3)cc2oc1=O`, the activity, negative = inhibition is 3.7% [at 11.4 µM].

Consider `O=C(c1ccc(F)cc1)C1CCN(CCCCc2ccccc2)CC1`, for which the AC50 entry is “inactive”.

As to `CCOC(=O)C[C@@H](C(=O)OCC)[C@@H]1CCCCC1=O`, the activity, negative = inhibition is 19.8% [at 11.4 µM].

For `Cc1noc(C)c1-c1cncnc1N1CCN(C)CC1`, the activity, negative = inhibition was 15.2% [at 2.29 µM].

Take `O=C(CSc1nc2ccccc2o1)NC(=O)NCc1ccccc1`: the AC50 is 7.08 µM (active).

For `CCN[C@@H]1C[C@H](C)S(=O)(=O)c2sc(S(N)(=O)=O)cc21`, the activity, negative = inhibition was -6.9% [at 25.6 µM].

For the molecule `C[C@@H](C(=O)Nc1ccc2ccccc2c1)[C@H]1C[C@]1(C)[C@H](NC(=O)c1cnccn1)c1ccccc1`, the AC50 is 5.01 µM (active).

Regarding `COc1ccc(N(C(=O)COc2ccccc2OC)S(=O)(=O)c2ccc(C)cc2)cc1`, the AC50 is 1 µM (active).

For the molecule `N#Cc1ccc(C2=NC(C(F)(F)F)(C(F)(F)F)c3c(n(Cc4ccco4)c(=O)[nH]c3=O)N2)cc1`, the AC50 is 0.398 µM (active).

Take `CCCCOc1ccc(C(=O)CCN2CCCCC2)cc1`: the AC50 was 2.51 µM (active).

`O=C(O)CCC(=O)N1CCC[C@H]1C(=O)O`: the AC50 result was “inactive”.

`Cc1ccc(NC(=S)/C(=C(\[O-])c2ccc(C)c([N+](=O)[O-])c2)[n+]2ccccc2)cc1C`: the AC50 entry is “inactive”.

`O=c1nc(N2CCCCCC2)nc(N2CCCCCC2)[nH]1`: the AC50 entry is “inactive”.

Regarding `O=C(/C=C\c1ccccc1)c1ccccc1O`, the activity, negative = inhibition is -9.15% [at 11.4 µM].

Regarding `O=C1C2=CC[C@H]3C(=O)N(c4cccc(Oc5ccccc5)c4)C(=O)[C@@H]3[C@@H]2[C@H](O)[C@@H]2O[C@H]12`, the activity, negative = inhibition is 4.88% [at 11.4 µM].

Take `CCOc1ccc(OCc2ccc(C(=O)NCc3cccnc3)o2)cc1`: the AC50 was 12.6 µM (active).

For the molecule `Cc1noc(C)c1-c1nc(N(C)C)c2ccccc2n1`, the activity, negative = inhibition is 27.2% [at 2.29 µM].

With `CC(C)=CCc1c2c(c3occ(-c4ccc(O)c(O)c4)c(=O)c3c1O)C=CC(C)(C)O2`, the AC50 is 3.16 µM (active).

Take `Cc1ccccc1-c1ccc2ncnc(N3CCNCC3)c2c1`: the activity, negative = inhibition was 4.82% [at 2.29 µM].

As to `CC(=O)NCCc1c[nH]c2ccc(O)cc12`, the AC50 entry was “inactive”.

As for `C[C@@H]1CCC[C@H](C)N1NC(=O)c1ccc(Cl)c(S(N)(=O)=O)c1`, the AC50 entry is “inactive”.

`Cc1nc2ncnn2c(C)c1CCC(=O)NCc1ccco1`: the AC50 result is “inactive”.

On to `c1ccc2c(N3CCNCC3)nc(-c3ccc4c(c3)OCO4)nc2c1`, for which the activity, negative = inhibition was 12.6% [at 2.29 µM].

As for `CO[C@@H]1COC(=O)C/C=C\[C@H](C)[C@H](OC)COC(=O)[C@H]2CCCN2C(=O)C/C=C\[C@H]1C`, the activity, negative = inhibition is 13.8% [at 11.4 µM].

In the case of `CCNc1ncc2nc(CCc3ccccc3)c(=O)n(Cc3cccc(OC)c3)c2n1`, the AC50 result was “inactive”.

`CC(C)=NO[C@@H](C)CN1CCCCc2nc(C)c(C)cc21`: the activity, negative = inhibition is 19.8% [at 11.4 µM].

For the molecule `OCCN1CCOCCOCCN(CCO)CCN(CCO)CC1`, the AC50 entry is “inactive”.

On to `CCc1nc(SCC(=O)NCCc2ccccc2)c2oc3ccccc3c2n1`, for which the AC50 was 1.12 µM (active).

What is called AC50 is the concentration at which the activity in the assay is half-maximal.

The values are drawn from PubChem BioAssay AID1851 (National Center for Advancing Translational Sciences (NCATS), 2009).
